Data on one sequence can be found in paper PMC7862700, “An all-to-all approach to the identification of sequence-specific readers for epigenetic DNA modifications on cytosine”.

Assay in all cases: DAPPL (digital affinity profiling via proximity ligation, sequencing); 10 mM Tris-HCl pH 7.5, 50 mM NaCl, 1 mM DTT, 4% glycerol, room temperature, 30 min; GST-TFs on glutathione beads, 16-mer random dsDNA library, 0.1% formaldehyde crosslink after washing; high values mean tight binding
One test deals with T1, FEV (Homo sapiens, UniProt Q99581 1-238).
T1 sequence: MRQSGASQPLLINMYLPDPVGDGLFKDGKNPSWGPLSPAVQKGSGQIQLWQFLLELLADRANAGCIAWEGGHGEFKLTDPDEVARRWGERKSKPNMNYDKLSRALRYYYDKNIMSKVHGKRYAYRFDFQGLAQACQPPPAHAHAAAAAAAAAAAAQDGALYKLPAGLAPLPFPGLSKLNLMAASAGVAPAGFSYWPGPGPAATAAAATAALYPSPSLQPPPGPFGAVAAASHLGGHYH
To be noted: protein: recombinant; tags: N-terminal GST; dsDNA, one strand shown. Put shortly:
(§1)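 Binding signal is each hexamer's read frequency for a factor divided by its frequency in the tag-only sample. The factors were GST-fused human transcription factors from yeast, captured on glutathione beads, DNA-barcoded and pooled with that sample. Pools were incubated with 200 nmole of a random double-stranded 16-mer DNA library in Tris/NaCl/DTT/glycerol buffer at room temperature for 30 min, then washed, crosslinked with 0.1% formaldehyde, proximity-ligated with BsaI/T4 ligase (1 h, 37 °C), PCR-amplified and sequenced on an Illumina NextSeq500.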

Another test addresses ETV5 (Homo sapiens, UniProt P41161 1-510). To be noted: protein: recombinant; tags: N-terminal GST; dsDNA, one strand shown. Put shortly: as §1
The target in another test is HSF1 (Homo sapiens, UniProt Q00613 1-529). To be noted: protein: recombinant; tags: N-terminal GST; chain copies: 3; dsDNA, one strand shown. Put shortly: as §1
Chain of HSF1 (Q00613 whole entry): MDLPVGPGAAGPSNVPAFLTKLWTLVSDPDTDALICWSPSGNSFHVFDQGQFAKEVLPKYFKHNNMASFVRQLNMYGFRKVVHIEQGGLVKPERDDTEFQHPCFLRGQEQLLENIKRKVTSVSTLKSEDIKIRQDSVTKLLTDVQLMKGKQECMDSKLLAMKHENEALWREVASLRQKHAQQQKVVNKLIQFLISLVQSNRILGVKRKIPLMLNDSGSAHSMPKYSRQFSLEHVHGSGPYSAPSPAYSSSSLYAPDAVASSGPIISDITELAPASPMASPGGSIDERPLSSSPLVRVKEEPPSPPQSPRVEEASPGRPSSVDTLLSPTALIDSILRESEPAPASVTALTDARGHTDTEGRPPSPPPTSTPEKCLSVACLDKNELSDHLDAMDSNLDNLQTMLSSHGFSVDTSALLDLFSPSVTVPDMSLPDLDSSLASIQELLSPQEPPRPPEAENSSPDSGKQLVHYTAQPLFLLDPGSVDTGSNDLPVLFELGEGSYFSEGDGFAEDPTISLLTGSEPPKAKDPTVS
The next test has as its target T2, SPIC (Homo sapiens, UniProt Q8N5J4 1-248).
T2 sequence: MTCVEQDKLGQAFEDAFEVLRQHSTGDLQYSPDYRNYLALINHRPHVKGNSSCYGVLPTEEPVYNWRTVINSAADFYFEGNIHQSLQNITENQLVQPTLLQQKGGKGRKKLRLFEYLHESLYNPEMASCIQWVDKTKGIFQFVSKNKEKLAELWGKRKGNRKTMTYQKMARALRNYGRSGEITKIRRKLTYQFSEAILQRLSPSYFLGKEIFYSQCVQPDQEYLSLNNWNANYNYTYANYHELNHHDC
To be noted: protein: recombinant; tags: N-terminal GST; dsDNA, one strand shown. In outline:
as §1

A further test has as its target ELF4 (Homo sapiens, UniProt Q99607 1-663). To be noted: protein: recombinant; tags: N-terminal GST; dsDNA, one strand shown. In outline:
as §1

Another test has as its target T3, ELK4 (Homo sapiens, UniProt P28324-2 1-405).
T3 sequence: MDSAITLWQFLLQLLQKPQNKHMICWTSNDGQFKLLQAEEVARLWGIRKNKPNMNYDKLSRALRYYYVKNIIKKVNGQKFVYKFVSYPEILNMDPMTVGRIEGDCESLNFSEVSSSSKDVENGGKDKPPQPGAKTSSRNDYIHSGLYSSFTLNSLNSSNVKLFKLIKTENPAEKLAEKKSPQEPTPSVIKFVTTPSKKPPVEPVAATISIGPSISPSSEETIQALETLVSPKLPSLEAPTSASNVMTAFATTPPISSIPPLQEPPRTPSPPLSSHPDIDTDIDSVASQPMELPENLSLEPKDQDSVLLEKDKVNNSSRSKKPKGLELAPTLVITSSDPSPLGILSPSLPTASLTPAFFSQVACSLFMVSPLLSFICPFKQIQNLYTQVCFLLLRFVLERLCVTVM
To be noted: protein: recombinant; tags: N-terminal GST; dsDNA, one strand shown. Put shortly: as §1

For the next test, the target named is T4, ETV2 (Homo sapiens, UniProt O00321 1-342).
T4 sequence: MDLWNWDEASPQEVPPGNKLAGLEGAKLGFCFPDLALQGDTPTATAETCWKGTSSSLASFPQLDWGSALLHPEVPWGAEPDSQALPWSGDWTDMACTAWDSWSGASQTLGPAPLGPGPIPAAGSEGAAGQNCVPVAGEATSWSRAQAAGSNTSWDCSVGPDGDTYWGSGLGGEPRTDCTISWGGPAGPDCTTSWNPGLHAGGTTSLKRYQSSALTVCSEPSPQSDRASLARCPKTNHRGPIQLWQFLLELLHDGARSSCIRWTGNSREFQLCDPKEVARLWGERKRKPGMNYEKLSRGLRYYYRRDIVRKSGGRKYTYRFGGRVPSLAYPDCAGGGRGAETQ
To be noted: protein: recombinant; tags: N-terminal GST; dsDNA, one strand shown. In outline: as §1

For a further test, the target named is T5, ELF3 (Homo sapiens, UniProt P78545 1-371).
T5 sequence: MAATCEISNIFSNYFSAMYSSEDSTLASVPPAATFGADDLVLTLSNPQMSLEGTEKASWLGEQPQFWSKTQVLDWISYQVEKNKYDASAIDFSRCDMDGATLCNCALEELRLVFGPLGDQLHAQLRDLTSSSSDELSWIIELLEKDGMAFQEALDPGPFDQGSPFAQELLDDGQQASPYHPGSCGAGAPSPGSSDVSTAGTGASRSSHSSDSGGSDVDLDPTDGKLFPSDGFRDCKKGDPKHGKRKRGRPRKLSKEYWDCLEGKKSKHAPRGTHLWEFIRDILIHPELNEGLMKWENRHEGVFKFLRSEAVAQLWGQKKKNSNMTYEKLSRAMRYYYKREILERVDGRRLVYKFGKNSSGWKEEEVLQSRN
To be noted: protein: recombinant; tags: N-terminal GST; dsDNA, one strand shown. Put shortly:
as §1

The target of a further test is CRX (Homo sapiens, UniProt O43186 1-299). To be noted: protein: recombinant; tags: N-terminal GST; dsDNA, one strand shown. In outline: as §1
Chain of CRX (O43186 whole entry): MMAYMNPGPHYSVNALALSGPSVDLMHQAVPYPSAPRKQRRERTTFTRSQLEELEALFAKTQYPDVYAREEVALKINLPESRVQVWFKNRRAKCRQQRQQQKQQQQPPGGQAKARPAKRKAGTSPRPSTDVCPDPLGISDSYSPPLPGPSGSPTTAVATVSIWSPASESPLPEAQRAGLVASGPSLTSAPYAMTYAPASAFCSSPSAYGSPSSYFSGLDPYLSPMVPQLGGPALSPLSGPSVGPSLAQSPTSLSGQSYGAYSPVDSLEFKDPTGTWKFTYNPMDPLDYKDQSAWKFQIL
A further test concerns the target ETV1 (Homo sapiens, UniProt P50549 1-477). To be noted: protein: recombinant; tags: N-terminal GST; dsDNA, one strand shown. Put shortly: as §1
In a further test the target is T6, ERF (Homo sapiens, UniProt P50548 1-548).
T6 sequence: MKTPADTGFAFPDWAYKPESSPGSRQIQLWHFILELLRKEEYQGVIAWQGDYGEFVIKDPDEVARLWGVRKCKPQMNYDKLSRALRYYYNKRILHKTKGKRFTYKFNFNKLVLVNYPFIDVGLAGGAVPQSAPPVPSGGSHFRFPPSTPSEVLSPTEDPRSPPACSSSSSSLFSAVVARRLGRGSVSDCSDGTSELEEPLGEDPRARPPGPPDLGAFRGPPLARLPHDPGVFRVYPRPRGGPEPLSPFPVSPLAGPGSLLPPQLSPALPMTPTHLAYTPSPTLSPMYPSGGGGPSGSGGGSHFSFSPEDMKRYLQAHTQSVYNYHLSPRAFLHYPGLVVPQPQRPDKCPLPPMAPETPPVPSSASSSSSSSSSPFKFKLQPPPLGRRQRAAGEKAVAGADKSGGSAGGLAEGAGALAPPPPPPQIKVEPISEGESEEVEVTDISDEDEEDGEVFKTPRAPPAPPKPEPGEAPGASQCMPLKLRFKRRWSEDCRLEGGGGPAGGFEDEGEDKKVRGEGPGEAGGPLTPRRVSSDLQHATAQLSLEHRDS
To be noted: protein: recombinant; tags: N-terminal GST; dsDNA, one strand shown. Put shortly: as §1

A further test addresses T7, ETV3L (Homo sapiens, UniProt Q6ZN32 1-361).
T7 sequence: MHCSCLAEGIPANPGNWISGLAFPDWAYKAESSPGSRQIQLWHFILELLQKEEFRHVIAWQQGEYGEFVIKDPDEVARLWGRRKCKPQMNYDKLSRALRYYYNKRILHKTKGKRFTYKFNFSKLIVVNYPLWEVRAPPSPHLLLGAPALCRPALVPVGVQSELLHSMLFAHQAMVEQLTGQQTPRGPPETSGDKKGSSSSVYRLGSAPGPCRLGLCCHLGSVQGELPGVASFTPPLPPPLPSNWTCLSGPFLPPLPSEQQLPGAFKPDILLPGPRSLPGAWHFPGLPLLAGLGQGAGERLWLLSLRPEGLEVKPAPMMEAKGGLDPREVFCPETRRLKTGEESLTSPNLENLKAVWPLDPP
To be noted: protein: recombinant; tags: N-terminal GST; dsDNA, one strand shown. In outline:
as §1

A further test concerns the target T8, ETS2 (Homo sapiens, UniProt P15036 1-469).
T8 sequence: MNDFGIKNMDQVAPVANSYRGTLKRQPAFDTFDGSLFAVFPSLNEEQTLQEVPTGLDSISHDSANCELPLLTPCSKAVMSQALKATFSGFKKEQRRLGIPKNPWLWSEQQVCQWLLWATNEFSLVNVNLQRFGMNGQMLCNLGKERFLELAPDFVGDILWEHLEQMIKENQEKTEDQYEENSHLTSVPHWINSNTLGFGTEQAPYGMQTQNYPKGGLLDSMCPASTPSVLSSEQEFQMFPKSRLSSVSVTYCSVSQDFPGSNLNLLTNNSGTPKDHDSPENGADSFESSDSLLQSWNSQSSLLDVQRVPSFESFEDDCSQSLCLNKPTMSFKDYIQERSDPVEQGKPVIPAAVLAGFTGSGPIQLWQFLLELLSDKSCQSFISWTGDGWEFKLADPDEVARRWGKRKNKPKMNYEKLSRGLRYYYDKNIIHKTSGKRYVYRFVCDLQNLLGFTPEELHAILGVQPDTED
To be noted: protein: recombinant; tags: N-terminal GST; dsDNA, one strand shown. Put shortly:
as §1

For a further test, the target named is T9, SPDEF (Homo sapiens, UniProt O95238 1-335).
T9 sequence: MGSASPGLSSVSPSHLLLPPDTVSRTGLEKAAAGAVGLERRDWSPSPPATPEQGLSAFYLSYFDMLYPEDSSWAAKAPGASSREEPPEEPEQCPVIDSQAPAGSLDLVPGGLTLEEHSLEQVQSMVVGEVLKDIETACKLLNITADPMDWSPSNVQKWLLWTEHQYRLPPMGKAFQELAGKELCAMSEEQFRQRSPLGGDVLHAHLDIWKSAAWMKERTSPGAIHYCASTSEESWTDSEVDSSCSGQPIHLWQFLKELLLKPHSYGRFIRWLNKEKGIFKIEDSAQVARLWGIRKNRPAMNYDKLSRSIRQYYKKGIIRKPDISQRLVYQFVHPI
To be noted: protein: recombinant; tags: N-terminal GST; dsDNA, one strand shown. In outline: as §1

The target in the next test is T10, ETV7 (Homo sapiens, UniProt Q9Y603 1-341).
T10 sequence: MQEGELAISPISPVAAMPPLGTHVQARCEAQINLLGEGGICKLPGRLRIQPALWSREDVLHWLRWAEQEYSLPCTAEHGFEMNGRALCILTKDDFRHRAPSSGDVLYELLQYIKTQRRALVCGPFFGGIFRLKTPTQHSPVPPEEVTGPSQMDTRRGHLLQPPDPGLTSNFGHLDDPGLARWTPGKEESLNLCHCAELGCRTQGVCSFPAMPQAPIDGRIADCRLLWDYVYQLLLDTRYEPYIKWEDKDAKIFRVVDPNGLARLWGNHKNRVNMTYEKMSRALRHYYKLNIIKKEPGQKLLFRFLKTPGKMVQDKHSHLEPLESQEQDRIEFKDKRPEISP
To be noted: protein: recombinant; tags: N-terminal GST; dsDNA, one strand shown. Put shortly:
as §1

For another test, the target named is T11, ELF5 (Homo sapiens, UniProt Q9UKW6-2 1-255).
T11 sequence: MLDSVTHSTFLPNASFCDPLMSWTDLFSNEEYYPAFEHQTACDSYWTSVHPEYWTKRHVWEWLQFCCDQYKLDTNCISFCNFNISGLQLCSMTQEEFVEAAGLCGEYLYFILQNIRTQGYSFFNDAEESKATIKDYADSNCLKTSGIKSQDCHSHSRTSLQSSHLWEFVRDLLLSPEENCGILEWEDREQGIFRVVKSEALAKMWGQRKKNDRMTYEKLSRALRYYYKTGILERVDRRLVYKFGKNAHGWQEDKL
To be noted: protein: recombinant; tags: N-terminal GST; dsDNA, one strand shown. In outline: as §1

In the next test the target is T12, ETV3 (Homo sapiens, UniProt P41162-2 1-143).
T12 sequence: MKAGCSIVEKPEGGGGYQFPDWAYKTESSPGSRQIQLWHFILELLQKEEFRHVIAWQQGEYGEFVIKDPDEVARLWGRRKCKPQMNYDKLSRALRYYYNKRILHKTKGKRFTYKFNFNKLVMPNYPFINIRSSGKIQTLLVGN
To be noted: protein: recombinant; tags: N-terminal GST; dsDNA, one strand shown. In outline:
as §1

For the next test, the target named is ETV6 (Homo sapiens, UniProt P41212 1-452). To be noted: protein: recombinant; tags: N-terminal GST; dsDNA, one strand shown. In outline: as §1
Chain of ETV6 (P41212 whole entry): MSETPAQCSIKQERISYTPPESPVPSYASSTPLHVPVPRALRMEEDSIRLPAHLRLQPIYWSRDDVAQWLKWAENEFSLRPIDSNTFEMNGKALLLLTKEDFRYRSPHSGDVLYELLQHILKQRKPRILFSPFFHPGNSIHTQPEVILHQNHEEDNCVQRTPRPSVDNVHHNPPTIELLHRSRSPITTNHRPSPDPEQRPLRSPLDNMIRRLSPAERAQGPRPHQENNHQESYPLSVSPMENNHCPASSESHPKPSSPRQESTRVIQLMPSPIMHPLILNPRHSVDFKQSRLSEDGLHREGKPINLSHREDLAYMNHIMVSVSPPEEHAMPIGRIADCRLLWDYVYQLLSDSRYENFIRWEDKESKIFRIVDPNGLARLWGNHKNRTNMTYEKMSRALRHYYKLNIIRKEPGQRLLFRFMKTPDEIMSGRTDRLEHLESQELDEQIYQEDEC

Chain of ELF4 (Q99607 whole entry): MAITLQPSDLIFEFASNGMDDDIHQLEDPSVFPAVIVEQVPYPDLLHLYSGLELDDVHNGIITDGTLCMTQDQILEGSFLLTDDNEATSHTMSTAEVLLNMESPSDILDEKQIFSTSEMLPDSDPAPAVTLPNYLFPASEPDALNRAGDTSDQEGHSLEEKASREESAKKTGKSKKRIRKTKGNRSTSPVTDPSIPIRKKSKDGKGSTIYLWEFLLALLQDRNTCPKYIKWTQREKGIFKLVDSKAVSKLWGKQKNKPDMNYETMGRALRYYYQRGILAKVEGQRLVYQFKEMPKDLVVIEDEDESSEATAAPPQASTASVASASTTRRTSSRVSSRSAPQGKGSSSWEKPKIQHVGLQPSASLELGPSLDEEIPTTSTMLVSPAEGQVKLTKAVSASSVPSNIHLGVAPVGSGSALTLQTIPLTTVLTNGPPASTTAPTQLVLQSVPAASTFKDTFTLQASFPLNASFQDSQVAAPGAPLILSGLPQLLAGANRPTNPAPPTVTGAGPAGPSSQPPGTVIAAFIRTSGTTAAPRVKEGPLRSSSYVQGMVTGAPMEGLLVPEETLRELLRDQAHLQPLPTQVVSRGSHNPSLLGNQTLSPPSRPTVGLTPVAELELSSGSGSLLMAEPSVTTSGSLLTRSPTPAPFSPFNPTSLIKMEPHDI
Chain of ETV5 (P41161 whole entry): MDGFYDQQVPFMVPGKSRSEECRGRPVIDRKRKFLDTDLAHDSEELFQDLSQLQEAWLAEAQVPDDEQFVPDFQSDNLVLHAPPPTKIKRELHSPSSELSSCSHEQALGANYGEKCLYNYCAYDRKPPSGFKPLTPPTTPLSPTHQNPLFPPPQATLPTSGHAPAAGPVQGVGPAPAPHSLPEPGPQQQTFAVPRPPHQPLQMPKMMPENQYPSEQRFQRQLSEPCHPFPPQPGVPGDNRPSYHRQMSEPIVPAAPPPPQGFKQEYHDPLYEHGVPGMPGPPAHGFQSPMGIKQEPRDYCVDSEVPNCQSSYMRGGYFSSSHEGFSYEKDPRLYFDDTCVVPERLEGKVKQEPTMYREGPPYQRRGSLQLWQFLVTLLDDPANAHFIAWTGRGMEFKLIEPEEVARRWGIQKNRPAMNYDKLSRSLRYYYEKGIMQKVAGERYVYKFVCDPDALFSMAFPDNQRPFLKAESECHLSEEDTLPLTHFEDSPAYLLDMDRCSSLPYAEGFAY
Chain of ETV1 (P50549 whole entry): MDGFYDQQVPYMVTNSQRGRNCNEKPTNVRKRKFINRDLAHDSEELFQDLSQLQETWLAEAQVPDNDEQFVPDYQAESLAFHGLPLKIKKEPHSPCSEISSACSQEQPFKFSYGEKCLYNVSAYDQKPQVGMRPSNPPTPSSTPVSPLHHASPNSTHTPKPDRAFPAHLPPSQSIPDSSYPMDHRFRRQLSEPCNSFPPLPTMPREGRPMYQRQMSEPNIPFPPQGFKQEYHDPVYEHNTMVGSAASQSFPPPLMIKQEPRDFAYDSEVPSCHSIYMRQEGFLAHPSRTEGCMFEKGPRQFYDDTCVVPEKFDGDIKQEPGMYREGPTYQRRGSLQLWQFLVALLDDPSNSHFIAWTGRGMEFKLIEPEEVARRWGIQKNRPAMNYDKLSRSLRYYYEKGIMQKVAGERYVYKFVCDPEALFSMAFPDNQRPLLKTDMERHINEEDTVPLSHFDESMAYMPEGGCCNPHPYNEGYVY

Regarding CTCGTT, the binding signal with FEV was 1.22 fold enrichment (6-mer frequency, TF over GST control); with ETV5, 1.29 fold enrichment (6-mer frequency, TF over GST control); with HSF1, 1.24 fold enrichment (6-mer frequency, TF over GST control); in the test with SPIC, 1.37 fold enrichment (6-mer frequency, TF over GST control); with ELF4, 1.28 fold enrichment (6-mer frequency, TF over GST control); in the test with ELK4, 1.4 fold enrichment (6-mer frequency, TF over GST control). In addition, the binding signal is 1.36 fold enrichment (6-mer frequency, TF over GST control) with ETV2; 1.46 fold enrichment (6-mer frequency, TF over GST control) with ELF3; 1.1 fold enrichment (6-mer frequency, TF over GST control) in the test with CRX; 1.22 fold enrichment (6-mer frequency, TF over GST control) with ETV1; 1.4 fold enrichment (6-mer frequency, TF over GST control) with ERF; 1.43 fold enrichment (6-mer frequency, TF over GST control) with ETV3L. Besides, the binding signal with ETS2 was 1.27 fold enrichment (6-mer frequency, TF over GST control); with SPDEF, 1.27 fold enrichment (6-mer frequency, TF over GST control); in the test with ETV7 it was 1.37 fold enrichment (6-mer frequency, TF over GST control); with ELF5 it was 1.44 fold enrichment (6-mer frequency, TF over GST control); with ETV3 it was 1.25 fold enrichment (6-mer frequency, TF over GST control); in the test with ETV6 it was 1.23 fold enrichment (6-mer frequency, TF over GST control).
